Results on 29 molecules are retold here after PubChem BioAssay.

Active and inactive are the calls of the source.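 How the source made its calls, unless noted: active means z-score of at least 1.8 in each of two replicates, scored against plate mean and spread of sample wells; inactive means the rest.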

The nature of experiment [1]: survival rescue of mitochondrial mutant cells in low glucose, primary screen, MELAS cybrids, Rieske KO mouse fibroblasts, CellTiter-Glo (AID 1508586;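 active means mean z-score across replicates of 1.96 or higher in either the MELAS or the Rieske mutant cell line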;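 further: test concentration not given here; z relative to plate mean and SD of compound and empty wells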). On the technique in general: In ATP-based viability assays light output follows the ATP content of the culture.
The nature of experiment [2]: viability rescue of complex I mutant cybrids, primary screen, cell-based, galactose medium, ATP luminescence (AID 1645843).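 Further: positive z means more ATP and so rescue of galactose-driven cybrid death.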 The note with it: complex I mutant cybrid cells, 72 h, stronger effect = higher value.
Where [3] appears, read: MELAS cybrid survival, CellTiter-Glo 48 h, stronger effect = higher value.
Setting [4] is: Rieske KO mouse fibroblast survival, CellTiter-Glo 72 h.

Turning to `C=CCn1nc(C(=O)N2CCOCC2)c2c1CCC(NCc1ccc(Cl)s1)C2` (configuration not stated), the z-score in experiment [1] (setting [3]) is -0.625 (inactive); in experiment [1] (setting [4]) it was -0.989; in experiment [2], 0.86 (inactive).

In the case of `Cc1ccc(C(C)CCN2CCC3(CC2)C(=O)N(C(C)C)C(=O)N3CCC(C)C)o1` (configuration not stated), the z-score in experiment [1] (setting [3]) is -0.199 (inactive); in experiment [1] (setting [4]) it was -0.496; in experiment [2], 0.91 (inactive).

Take `Cc1ccc(-c2cc(C(=O)N3CCSCC3)cc(S(=O)(=O)N3CCOCC3)c2)s1`: the z-score was -0.321 (inactive) in experiment [1] (setting [3]), -0.0192 in experiment [1] (setting [4]) and 0.905 (inactive) in experiment [2].

As to `CN(C)c1ncc(CN2CCc3c(cc(Cc4ccccc4)c(=O)n3Cc3ccc(F)cc3)C2)s1`, the results for the z-score in experiment [1] (setting [3]), in experiment [1] (setting [4]) and in experiment [2] were -0.5 (inactive), 0.0943 and -0.525 (inactive), respectively.

On to `Cc1ccc(CNC(=O)c2nn(C)c3c2CC(NC2CCN(Cc4ccccc4)CC2)CC3)o1` (configuration not stated), for which the z-score was 0.347 (inactive) in experiment [1] (setting [3]), 0.979 in experiment [1] (setting [4]) and -1.23 (inactive) in experiment [2].

As for `COc1cc(CN2CCc3c(cc(Cc4ccccc4C)c(=O)n3CC3CC3)C2)ccc1O`, the z-score in experiment [1] (setting [3]) is -0.322 (inactive); in experiment [1] (setting [4]) it was -0.319; in experiment [2] it was -1.32 (inactive).

Turning to `CN(C)c1cccc(NC(=O)c2cc(NCc3cnn(C)c3)cc(S(=O)(=O)N3CCCC3)c2)c1`, the z-score in experiment [1] (setting [3]) is -0.28 (inactive); in experiment [1] (setting [4]), -0.862; in experiment [2] it was 0.265 (inactive).

With `COc1ccc(CN2C[C@@H](COc3cccc(C(F)(F)F)c3)C[C@@H](C(=O)NCC(C)C)C2)cc1OC`, the z-score in experiment [1] (setting [3]) is -0.34 (inactive); in experiment [1] (setting [4]) it was 0.0165; in experiment [2], -1.45 (inactive).

As for `COC(=O)c1c(NC(=O)C2CCOC2)c2cc(NC(C)CO)cnc2n1CCCc1ccccc1` (configuration not stated), the z-score in experiment [1] (setting [3]) is -1.11 (inactive); in experiment [1] (setting [4]), 1.02; in experiment [2], -0.185 (inactive).

Take `CCn1c(C(=O)OC)c(NC(C)=O)c2cc(NCc3ccc(OC)cc3)cnc21`: the z-score in experiment [1] (setting [3]) is -0.521 (inactive); in experiment [1] (setting [4]), -0.331; in experiment [2], -0.96 (inactive).

`COc1ccccc1CNC1CCc2c(c(C(=O)N3CCc4ccccc4C3)nn2C)C1` (configuration not stated): the z-score in experiment [1] (setting [3]) is -0.107 (inactive); in experiment [1] (setting [4]) it was -0.0135; in experiment [2] it was 0.07 (inactive).

Turning to `COc1cccc(C(=O)N2CCN3C(=O)[C@H](C(C)C)NC(=O)[C@H]3C2)c1`, the z-score in experiment [1] (setting [3]) was -0.0303 (inactive); in experiment [1] (setting [4]), -0.513; in experiment [2] it was 0.605 (inactive).

Consider `CCc1ccc(CNc2cnc3c(c2)c(NC(=O)c2cccnc2)c(C(=O)OC)n3CC(C)C)o1`, for which the z-score is 3.75 (active) in experiment [1] (setting [3]), 4.55 in experiment [1] (setting [4]) and -1.67 (inactive) in experiment [2].

For the molecule `COc1ccc(CCNC2CCc3c(c(C(=O)N(C)C)nn3CC3CCCCC3)C2)cc1` (configuration not stated), the z-score in experiment [1] (setting [3]) was -0.342 (inactive); in experiment [1] (setting [4]) it was 0.349; in experiment [2], -1.19 (inactive).

Take `COCc1ccc(C(=O)N2CCc3c(cc(-c4ccncc4)c(=O)n3CCN3CCCCC3)C2)o1`: the z-score in experiment [1] (setting [3]) was -0.345 (inactive); in experiment [1] (setting [4]), 0.626; in experiment [2] it was 0.77 (inactive).

Regarding `COC(=O)c1c(NC(=O)c2cccnc2)c2cc(NCc3ccc4c(c3)CCO4)cnc2n1CC(C)C`, the z-score in experiment [1] (setting [3]) was -0.55; in experiment [1] (setting [4]), 3.72; in experiment [2], -1.61 (inactive).

As to `CN(Cc1nc(-c2ccccc2)cs1)C1CCc2c(c(C(=O)N3CCSCC3)nn2C)C1` (configuration not stated), the z-score is 0.0592 (inactive) in experiment [1] (setting [3]), 0.0851 in experiment [1] (setting [4]) and 0.7 (inactive) in experiment [2].

For the molecule `Cc1nc2ccccc2nc1CN1CC(=O)N(C2CCCCC2)CC(OCc2cccnc2)C1` (configuration not stated), the z-score in experiment [1] (setting [3]) was -0.279; in experiment [1] (setting [4]), 6.23; in experiment [2] it was -1.6 (inactive).

For `Cc1ccc(-c2cc(C(=O)NCc3c(C)nn(C)c3C)cc(S(=O)(=O)N3CCOCC3)c2)s1`, the z-score is -0.303 (inactive) in experiment [1] (setting [3]), -0.219 in experiment [1] (setting [4]) and 0.42 (inactive) in experiment [2].

Turning to `O=C(NCCn1ccnc1)c1cc(NCC2CC=CCC2)cc(S(=O)(=O)N2CCCC2)c1` (configuration not stated), the values for the z-score in experiment [1] (setting [3]), in experiment [1] (setting [4]) and in experiment [2] were -0.174 (inactive), -0.234 and -0.94 (inactive), respectively.

As to `Cc1ccnn1CCC(=O)N1CCc2c(cc(Cc3ccccc3F)c(=O)n2Cc2cccnc2)C1`, the values for the z-score in experiment [1] (setting [3]), in experiment [1] (setting [4]) and in experiment [2] were -0.36 (inactive), -0.461 and 0.325 (inactive), respectively.

On to `COc1ccc(/C=C/CN2CCc3c(cc(-c4cccc(-n5nc(C)cc5C)c4)c(=O)n3C)C2)cc1`, for which the z-score in experiment [1] (setting [3]) is -0.672 (inactive); in experiment [1] (setting [4]) it was -0.157; in experiment [2] it was -0.63 (inactive).

For the molecule `O=C(N[C@H]1C[C@H]2C(=O)N3CCC[C@H]3C(=O)N2C1)c1cccnc1Oc1ccc(Cl)cc1`, the z-score was -0.353 (inactive) in experiment [1] (setting [3]), -0.898 in experiment [1] (setting [4]) and -0.34 (inactive) in experiment [2].

As for `COc1ccc(-c2[nH]ncc2CN2CCC3(CC2)C(=O)N(C(C)C)C(=O)N3CCC(C)C)cc1`, the figures for the z-score in experiment [1] (setting [3]), in experiment [1] (setting [4]) and in experiment [2] were 0.0083 (inactive), -0.0351 and 0.975 (inactive), respectively.

In the case of `C[C@@H](NC(=O)N[C@H]1C[C@H]2C(=O)N[C@H](Cc3ccc(O)cc3)C(=O)N2C1)c1ccccc1`, the z-score in experiment [1] (setting [3]) is -0.3 (inactive); in experiment [1] (setting [4]), -0.613; in experiment [2] it was 0.6 (inactive).

As for `COc1cc(CN2CCc3c(c(C(=O)NCCCN4CCOCC4)nn3C)C2)cc2c1OCO2`, the values for the z-score in experiment [1] (setting [3]), in experiment [1] (setting [4]) and in experiment [2] were 0.109 (inactive), -0.162 and -0.765 (inactive), respectively.

`O=C([C@@H]1C[C@H](CN2CCOCC2)CN(Cc2ccc3ccccc3c2)C1)N1CCCC1`: the z-score is 1.59 (inactive) in experiment [1] (setting [3]), -0.119 in experiment [1] (setting [4]) and -0.585 (inactive) in experiment [2].

Take `CC(C)[C@@H]1NC(=O)[C@@H]2C[C@H](NC(=O)OCc3ccccc3)CN2C1=O`: the z-score in experiment [1] (setting [3]) is -0.138 (inactive); in experiment [1] (setting [4]), -0.152; in experiment [2], -1.16 (inactive).

Turning to `Cn1ccnc1CN1C[C@@H](CN2CCOCC2)C[C@@H](C(=O)N2CCCC2)C1`, the z-score was 0.188 (inactive) in experiment [1] (setting [3]), 0.125 in experiment [1] (setting [4]) and -0.64 (inactive) in experiment [2].
